PubChem BioAssay AID1376 (SRMLSC, 2008)
About 530 (0.24%) of roughly 220,000 compounds were called active. Shown is part of a subset that was picked to be rich in actives. Potency and affinity values are given separately. Values without a mark were called inactive. No stated cut-off is given here; in the data, active means inhibition above about 13%; inconclusive means no clear call, values can overlap the other calls; inactive means below that.

These compounds were tested against Bifunctional protein GlmU (Mycobacterium tuberculosis (strain ATCC 25618 / H37Rv)) (UniProt P9WMN3) (assay: inhibition of mycobacterial GlmU enzyme – biochemical, glucosamine-1-phosphate acetyltransferase (AID 1376;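 further: 0% = complete reaction with vehicle and 100% = reaction without substrate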)). Conditions: M. tuberculosis GlmU acetyltransferase enzyme assay; stronger effect = higher value;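 tested at 30 µM in the primary screen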.
Sequence of Bifunctional protein GlmU (Mycobacterium tuberculosis (strain ATCC 25618 / H37Rv)) (P9WMN3 whole entry, looked up): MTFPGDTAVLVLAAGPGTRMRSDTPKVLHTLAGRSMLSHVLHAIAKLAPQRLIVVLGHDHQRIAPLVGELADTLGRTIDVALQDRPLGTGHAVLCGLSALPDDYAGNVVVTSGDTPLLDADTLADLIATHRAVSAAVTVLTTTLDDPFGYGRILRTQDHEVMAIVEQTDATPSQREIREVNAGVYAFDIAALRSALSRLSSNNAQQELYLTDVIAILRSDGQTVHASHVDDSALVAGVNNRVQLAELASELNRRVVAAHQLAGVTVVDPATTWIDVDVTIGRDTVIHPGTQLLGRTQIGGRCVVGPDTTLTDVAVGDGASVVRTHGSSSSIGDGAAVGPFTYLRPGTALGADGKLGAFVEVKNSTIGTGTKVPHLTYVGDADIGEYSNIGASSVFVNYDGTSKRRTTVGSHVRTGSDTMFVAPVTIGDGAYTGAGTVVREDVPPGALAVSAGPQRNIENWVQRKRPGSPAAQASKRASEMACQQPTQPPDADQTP

Question: `CS(=O)(=O)N1CCC(C(=O)Nc2ccc(OCc3ccccc3)cc2)CC1` was tested. Which inhibition did it give?
Answer: 0.13%

Question: Which inhibition does the source give for `CCC(=O)N(Cc1cc2cc(C)c(C)cc2[nH]c1=O)C1CCCCC1` here?
Answer: -7.37%

Question: For `COc1ccc(NCN2C(=O)CCC2=O)cc1`, which inhibition is on record?
Answer: 13.4% (active)

Question: `COc1ccc(-n2c3c(cc(C(=O)N4CCC(C)CC4)c2=O)C(=O)CC(C)(C)C3)cc1` was tested. Which inhibition did it give?
Answer: 0.29%

Question: For `O=[N+]([O-])c1c(Nc2ccccn2)cc(Cl)c2nonc12`, which inhibition is on record?
Answer: -2.44%

Question: Which inhibition does the source give for `CN(C)/C=C/C(=O)C(Cl)(Cl)Cl` here?
Answer: -0.97%

Question: With `O=C(O)c1ccccc1C(=O)Nc1ccc(Oc2ccccc2)cc1` as the compound, how does the inhibition read?
Answer: 0.7%

Question: How did the inhibition turn out when `CCC1=C(OC(=O)N(CC)CC)N2C(=O)OC(=NCC3CC3)[C@]2(C)[C@H]2C1=CC[C@H]1C(=O)N(CC)C(=O)[C@H]12` was run?
Answer: 1.38%

Question: With `Cc1ccc(S(=O)(=O)C(C#N)c2nc3ccccc3nc2OCCO)cc1` (stereo unspecified) as the compound, how does the inhibition read?
Answer: 2.66%

Question: With `COc1ccc(/C=N/n2c(-c3cc(C)[nH]n3)n[nH]c2=S)cc1OC` as the compound, how does the inhibition read?
Answer: 5.27%

Question: How did the inhibition turn out when `COc1ccc(-n2cccc2/C=C2/NC(=O)N(c3cccc(Cl)c3)C2=O)cc1` was run?
Answer: 1.07%

Question: With `COc1ccc(OCCC(=O)OCC(=O)NCCC2=CCCCC2)cc1` as the compound, how does the inhibition read?
Answer: -0.76%

Question: How did the inhibition turn out when `COCCNC(=O)COC(=O)c1[nH]c(C)c(C(C)=O)c1C` was run?
Answer: -0.47%

Question: For `COc1ccc(OCC(O)Cn2c(Br)nc3c2c(=O)[nH]c(=O)n3C)cc1` (stereo unspecified), which inhibition is on record?
Answer: -0.99%

Question: Which inhibition does the source give for `COc1ccc(C(=O)Nc2nc3ccccc3s2)cc1OC` here?
Answer: 1.41%

Question: `CC1CC(C)(C)NC(=S)N1CCCC(=O)NCc1ccccc1` (stereo unspecified) was tested. Which inhibition did it give?
Answer: -0.79%

Question: For `CCN(CC)CCC(C)OC(c1ccccc1)c1ccccc1` (stereo unspecified), which inhibition is on record?
Answer: -5.59%

Question: With `Nc1nc(SCC(=O)NCc2ccccc2)n[nH]1` as the compound, how does the inhibition read?
Answer: 0.23%

Question: `NC(=O)c1ccccc1NC(=O)Nc1ccc(F)c(Cl)c1` was tested. Which inhibition did it give?
Answer: -5.33%

Question: How did the inhibition turn out when `Cc1ccc(OCC(=O)Nc2ccc(S(=O)(=O)N3CCCCC3)cc2)c([N+](=O)[O-])n1` was run?
Answer: -4.33%

Question: For `O=C(O)c1ccc(N=Nc2c(O)[nH]c3cc(Cl)ccc23)cc1`, which inhibition is on record?
Answer: 11%

Question: Which inhibition does the source give for `O=C(O)C1Nc2ccc(OC(F)(F)F)cc2C2C=CCC12` (stereo unspecified) here?
Answer: 13.1% (active)

Question: With `O=C(CSc1nnnn1-c1ccc(O)cc1)c1cc2ccccc2o1` as the compound, how does the inhibition read?
Answer: -1.55%

Question: With `Cc1cccc(NC(=O)Cn2cnc3c(oc4ccccc43)c2=O)c1C` as the compound, how does the inhibition read?
Answer: 3.4%

Question: `c1ccc(CNc2ncnc3c2ncn3C2CCCCO2)cc1` (stereo unspecified) was tested. Which inhibition did it give?
Answer: -1.2%

Question: Which inhibition does the source give for `CN1CCN(C(=S)Nc2ccccc2Cl)CC1` here?
Answer: 7.2%

Question: How did the inhibition turn out when `CCC(C)OC(=O)C[N+](C)(C)CCOC1CC2CCC1(C)C2(C)C` (stereo unspecified) was run?
Answer: -2.89%

Question: With `CC1=C(C#N)c2nc(N)c(C#N)c(C)c2/C1=C\c1ccc(C)cc1` as the compound, how does the inhibition read?
Answer: 2.53%

Question: `N=C1/C(=C\c2ccc(-c3cccc(Cl)c3)o2)C(=O)N=C2SC=C(c3ccccc3)N12` was tested. Which inhibition did it give?
Answer: -2.27%

Question: With `O=C(NNS(=O)(=O)c1ccc(Cl)cc1)c1sccc1-n1cccc1` as the compound, how does the inhibition read?
Answer: -3.47%

Question: `CCc1cc2c(SCC(=O)c3ccccc3)ncnc2s1` was tested. Which inhibition did it give?
Answer: -3.16%

Question: Which inhibition does the source give for `CCc1nnc(NC(=O)C2CCCN(S(=O)(=O)c3ccc(OC)cc3)C2)s1` (stereo unspecified) here?
Answer: -3.09%

Question: `O=C1CC(c2ccccc2)Cc2nc3nc(C(F)(F)F)nn3cc21` (stereo unspecified) was tested. Which inhibition did it give?
Answer: 2.78%

Question: With `COc1ccc(Br)cc1S(=O)(=O)N1CCCC1` as the compound, how does the inhibition read?
Answer: 14.1% (active)

Question: With `CCC1NC(=S)N(C2CCCCC2)C1=O` (stereo unspecified) as the compound, how does the inhibition read?
Answer: -5.8%

Question: How did the inhibition turn out when `O=c1c2c([nH]c3ccccc13)CCCCCC2` was run?
Answer: 13.9% (active)

Question: `COc1cccc(C(=O)O/N=C(\N)c2ccc([N+](=O)[O-])cc2)c1` was tested. Which inhibition did it give?
Answer: -5.75%

Question: How did the inhibition turn out when `CC(=O)NC(CCS(C)(=O)=O)C(=O)Nc1ccc(Oc2ccccc2)cc1` (stereo unspecified) was run?
Answer: -3.46%

Question: `COc1ccc(C(=O)NC(=S)NC(C)(C)C)cc1Br` was tested. Which inhibition did it give?
Answer: -2.26%

Question: How did the inhibition turn out when `CCOc1ccc(N2C(=O)CC(n3nc(C)cc3C)C2=O)cc1` (stereo unspecified) was run?
Answer: 1.73%

Question: With `Cc1ccc(NC(=S)N/N=C2\CC3CC=CC23)c(C)c1` (stereo unspecified) as the compound, how does the inhibition read?
Answer: 2.83%

Question: How did the inhibition turn out when `COc1ccc(Nc2ccc(N3C(=O)CCC3=O)cc2[N+](=O)[O-])cn1` was run?
Answer: 2.73%

Question: `Cc1nnc(SCC(=O)Nc2ccc(-c3nc4ccccc4s3)cc2)s1` was tested. Which inhibition did it give?
Answer: 6.16%

Question: For `C/C(=C\c1ccccc1)CN1CCN(c2ccccc2)CC1`, which inhibition is on record?
Answer: 2.64%

Question: How did the inhibition turn out when `COc1cc(C(Nc2ccc(S(=O)(=O)NCC3CCCO3)cc2)C(=O)NC(C)(C)C)cc(OC)c1OC` (stereo unspecified) was run?
Answer: 13.6% (active)

Question: How did the inhibition turn out when `C=CCn1c(O)c(C=Nc2c(C)n(C)n(-c3ccccc3)c2=O)c(=O)[nH]c1=O` was run?
Answer: -2.53%

Question: How did the inhibition turn out when `N#C/C(=C\c1ccc[nH]1)C(=O)NCC1CCCO1` (stereo unspecified) was run?
Answer: 2.87%

Question: `COC(=O)c1ccccc1NC(=O)CSc1nnc(-c2cccnc2)n1C` was tested. Which inhibition did it give?
Answer: 3.07%

Question: `CCN(c1ccc(NS(=O)(=O)c2cc(Cl)ccc2Cl)cc1)C(C)C` was tested. Which inhibition did it give?
Answer: -7.63%

Question: For `Cc1ccc(N2C(=O)NC(=O)/C(=C\c3ccoc3)C2=O)cc1`, which inhibition is on record?
Answer: 0.76%

Question: Which inhibition does the source give for `CC(=O)Nc1ccccc1C(=O)C(=O)Nc1ccc(C)c(C)c1` here?
Answer: -3.19%

Question: `Cc1nnc(SCc2nc3sc(C(=O)O)c(C)c3c(=O)[nH]2)s1` was tested. Which inhibition did it give?
Answer: 6.77%

Question: How did the inhibition turn out when `Cc1ccc(C(=O)Nc2ccc(C(=O)O)cc2)cc1S(=O)(=O)NCc1ccccc1` was run?
Answer: -0.6%

Question: `COc1ccccc1NC(=O)Cn1c(CN2CCCCC2)nc2ccccc2c1=O` was tested. Which inhibition did it give?
Answer: 0.52%

Question: With `C=CCNC(=O)NS(=O)(=O)c1ccc(C)cc1` as the compound, how does the inhibition read?
Answer: 1.33%

Question: With `Cc1ccc(/C=C2\SC(=S)N(/N=C/c3cc([N+](=O)[O-])ccc3O)C2=O)o1` as the compound, how does the inhibition read?
Answer: 46.9% (active)

Question: For `Cc1cc(C)c(S(=O)(=O)Nn2cnnc2)c(C)c1`, which inhibition is on record?
Answer: -3.71%

Question: Which inhibition does the source give for `CCC(=O)N1CCC2(CC1)Oc1ccc(Cl)cc1C(=O)C21CC(c2ccccc2)=NO1` (stereo unspecified) here?
Answer: 3.83%

Question: How did the inhibition turn out when `O=C(CN(Cc1cccs1)C(=O)CNS(=O)(=O)c1ccc(F)cc1)NCC1CCCO1` (stereo unspecified) was run?
Answer: 3.23%

Question: `O=[N+]([O-])c1cccc(CSc2cccc[n+]2[O-])c1` was tested. Which inhibition did it give?
Answer: 6.55%

Question: How did the inhibition turn out when `O=C1c2ccccc2S(=O)(=O)c2cc(C(=O)N3CCN(C(=O)c4ccccc4)CC3)ccc21` was run?
Answer: -2.8%

Question: With `CCn1c(SCC(=O)N2CCc3ccccc32)nc2c(c1=O)SC(C)C2` (stereo unspecified) as the compound, how does the inhibition read?
Answer: 2.91%

Question: How did the inhibition turn out when `O=C(CSc1nc2ccccc2[nH]1)Nc1ccc(F)cc1` was run?
Answer: -1.92%

Question: With `Cc1nn(C(=O)Cn2ccc([N+](=O)[O-])n2)c(C)c1Br` as the compound, how does the inhibition read?
Answer: 17.6% (active)

Question: How did the inhibition turn out when `Cc1ccc(SC(C)c2nc(-c3cccnc3)no2)cc1` (stereo unspecified) was run?
Answer: -3.18%

Question: For `O=c1cc2c(=O)oc3cc(O)c(O)oc3c2c(O)c1O`, which inhibition is on record?
Answer: 16.8% (active)

Question: For `O=C(O)C1CCCCC1C(=O)Nc1ccc(F)cc1F` (stereo unspecified), which inhibition is on record?
Answer: 5.94%

Question: With `S=C(NCCc1ccccn1)Nc1cccc(Cl)c1` as the compound, how does the inhibition read?
Answer: 2.84%

Question: With `Cc1coc(NC(=O)CSc2nc(-c3ccc(Cl)cc3)cc(C(F)(F)F)c2C#N)n1` as the compound, how does the inhibition read?
Answer: 3.77%

Question: How did the inhibition turn out when `CN1C(=O)/C(=C/c2coc3ccc(O)cc3c2=O)SC1=S` was run?
Answer: 2.74%

Question: With `O=C(Cc1c(O)c2ccccc2[nH]c1=O)N(Cc1ccccc1)Cc1ccccc1` as the compound, how does the inhibition read?
Answer: 35% (active)

Question: For `O=C(O)CCCN1C(=O)/C(=C/C=C/c2ccco2)SC1=S`, which inhibition is on record?
Answer: 5.29%

Question: With `CSc1cccc(NC(=O)CN(Cc2ccc(Cl)cc2)S(C)(=O)=O)c1` as the compound, how does the inhibition read?
Answer: -1.38%

Question: `Cc1c(C(=O)NCc2cccnc2)sc2ncn(CC(=O)N3CCCCC3C)c(=O)c12` (stereo unspecified) was tested. Which inhibition did it give?
Answer: -7.32%

Question: `C#Cc1ccc([C@H]2C=C(C(=O)NC3CC3)O[C@@H](OCC)[C@@H]2CCCO)cc1` was tested. Which inhibition did it give?
Answer: 3.19%

Question: How did the inhibition turn out when `CCCN(Cc1cc2ccccc2[nH]c1=O)C(=O)c1cccc([N+](=O)[O-])c1` was run?
Answer: -2.01%

Question: With `CCOC(=O)c1cnc(-n2nc(C)cc2C)nc1Oc1ccccc1F` as the compound, how does the inhibition read?
Answer: -3.61%

Question: How did the inhibition turn out when `N#Cc1ccc2ccn(CC(=O)NC3CCCCCC3)c2c1` was run?
Answer: 6.23%

Question: Which inhibition does the source give for `CCn1ncc(Br)c1C(=O)Nc1ccn(C23CC4CC(CC(C4)C2)C3)n1` here?
Answer: -4.08%

Question: `S=c1[nH]nc(-c2ccncc2)n1/N=C/C=C/c1ccco1` was tested. Which inhibition did it give?
Answer: 13.6% (active)

Question: Which inhibition does the source give for `COC(=O)c1c(C)oc2cc(Br)c(OCC(=O)C(C)(C)C)cc12` here?
Answer: -1.38%

Question: With `O=C(NCc1cccc(Cl)c1)c1ccc(S(=O)(=O)Nc2cccc(C(F)(F)F)c2)cc1` as the compound, how does the inhibition read?
Answer: 6.21%

Question: How did the inhibition turn out when `CC(C)(C)OC(=O)N/N=C/c1c[nH]c2ccccc12` was run?
Answer: 2.23%

Question: `CCN(CC)c1ccc(/C=N/N2CCN(Cc3cccc4ccccc34)CC2)c(O)c1` was tested. Which inhibition did it give?
Answer: -0.67%

Question: `CC(NC(=O)CSC(=S)N(C)C)C12CC3CC(CC(C3)C1)C2` (stereo unspecified) was tested. Which inhibition did it give?
Answer: 2.22%

Question: Which inhibition does the source give for `O=C(O)c1nc2ccccc2nc1C(=O)O` here?
Answer: -0.04%

Question: How did the inhibition turn out when `CCN(CC)C(=O)c1[nH]cnc1C(=O)N[C@@H](C)C(=O)OC(C)(C)C` was run?
Answer: -5.07%

Question: How did the inhibition turn out when `CCOC(=O)c1cnc(-n2nc(C)cc2C)nc1Oc1ccc(C#N)cc1` was run?
Answer: 13.1% (active)

Question: `COC(=O)Nc1ccc(S(=O)(=O)NCCCCCC(=O)O)cc1` was tested. Which inhibition did it give?
Answer: -5.41%

Question: Which inhibition does the source give for `COc1ccccc1C1=NN(C2=NN=C(N)Cc3ncnn32)C(O)(C(F)(F)F)C1` (stereo unspecified) here?
Answer: -7.53%

Question: For `COc1ccccc1/C=N/NC(=O)C(=O)NCc1cccnc1`, which inhibition is on record?
Answer: 3.16%

Question: For `O=c1[nH]c(/C=C\c2cccs2)nc(O)c1[N+](=O)[O-]`, which inhibition is on record?
Answer: 2.4%

Question: With `Cc1cc(C)c(C#N)c(SC2CCCCC2=O)n1` (stereo unspecified) as the compound, how does the inhibition read?
Answer: 0.86%

Question: `O=C(O)c1cccc2c1NC(c1cccc([N+](=O)[O-])c1)C1CC(Sc3ccccc3[N+](=O)[O-])C(Cl)C21` (stereo unspecified) was tested. Which inhibition did it give?
Answer: 7.9%

Question: `O=[N+]([O-])c1ccc2c(c1)oc1ccccc12` was tested. Which inhibition did it give?
Answer: 0.45%

Question: For `Cc1ccccc1NC(=O)CN1C(=O)S/C(=C\c2ccc(-c3cc(C(=O)O)ccc3C)o2)C1=O`, which inhibition is on record?
Answer: 19.2%
